This note sets out measurements from PubChem BioAssay (NCATS).

Results filed as inconclusive are left out. Calls of active or inactive are those of the source. Calls follow the shape of the dose curve; as a rule, active = well fitted inhibition curve with a large enough effect; inconclusive = small, poorly fitted or top-dose-only effect; inactive = flat fitted curve, though single readings scatter.
% is scaled to controls: 0 for no effect and ±100 for the full control effect; potency is read from the fitted curve at half-maximal effect.

The assay concerns CRL-7250. The assay is described as follows: Cytotoxic Profiling of Annotated Libraries Using Quantitative High-Throughput Screening (AID 1296008). Also: nearly all actives have a fitted effect of over 60% in size. The settings on record: Five cell lines viability, CellTiter-Glo ATP luminescence, 48-72 h; max response: active compounds read low. The method in brief: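 Cytotoxicity was measured as CellTiter-Glo ATP luminescence, read after 10 min at room temperature. Compound treatment of the cells lasted 48 or 72 hr at 37 degrees Celsius in a qHTS format.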
As for `C[C@@H]1C[C@H](C)CN(CCC(=O)Nc2ccc(Br)cc2)C1`, the max response was -5.34% (inactive). For `O=[N+]([O-])c1cn2c(n1)OC[C@@H](OCc1ccc(-c3ccc(OC(F)(F)F)cc3)nc1)C2`, the max response is 2.36% (inactive). Turning to `C=C1CCC2[C@](C)(CCC[C@@]2(C)C=O)[C@H]1CC/C(C)=C/CO` (some centres not stated), the max response was 2.68% (inactive). Regarding `COc1ccc(CCc2nc3cc(-c4c(C)noc4C)ccc3n2CC(C)N2CCOCC2)cc1Cl` (configuration not stated), the max response is -13.4% (inactive). Still for that read-out and setting: as for `O=C(NCC(=O)N1CCCC1)Nc1ccc2cnccc2c1`, the figure is -0.26% (inactive); as for `C=C(C)C(=O)O[C@H]1[C@H]2C(=C)C(=O)O[C@@H]2/C=C(\CO)CC/C=C(/C=O)[C@@H]1O`, -17.3% (inactive). Still for that read-out and setting: the figure for `COc1c(C)cc(NC(=O)c2nn(Cc3ccc(F)cc3)c3c2CN(C(=O)c2ccc[nH]2)C[C@]3(C)C(N)=O)cc1C` is -1.93% (inactive). With `Cc1[nH]c2ccccc2c1CCNCc1ccc(/C=C/C(=O)NO)cc1`, the Potency was 0.517 µM (active). Regarding `O=C(NC1CCC1)c1ccc(C#Cc2cccc(F)c2)nc1`, the max response was -2.08% (inactive).

Turning to `COc1ccc(NC(=O)C2C[C@H](C)CC[C@H]2C(C)C)cc1` (some centres not stated), the outcome was inactive. Consider `COc1cc(OC)c2c(=O)[nH]c(-c3cc(C)c(OCCO)c(C)c3)nc2c1`, for which the max response is -10.3% (inactive).

`CC1(C=O)CCCC2(C)C1CCC13CC(CO)C(CCC12)C3` (configuration not stated): the result was inactive.

In the case of `COc1c2c(nc3occc13)C(CC=C(C)C)(OC)C(O)CC2` (configuration not stated), the max response is -11.5% (inactive). Still for that read-out and setting: as for `Cn1ncnc1[C@@H]1c2n[nH]c(=O)c3cc(F)cc(c23)N[C@H]1c1ccc(F)cc1`, the figure is -10.4% (inactive).

For the compound `O=C(O)c1cccc(-c2ccc(-c3cn(C(=O)N4CCCCC4Cc4ccccc4)nn3)cc2)c1` (configuration not stated), the max response was 0.106% (inactive). Turning to `Cc1cccc(-c2[nH]ncc2-c2ccc(F)c(-c3cnn(CCO)c3)c2)n1`, the max response is -17.9% (inactive).

With `CC1(C)CCC2(C(=O)OC3OC(COC4OC(CO)C(O)C(O)C4O)C(O)C(O)C3O)CCC3(C)C(=CCC4C5(C)CCC(OC6OCC(O)C(O)C6O)C(C)(C)C5CCC43C)C2C1O` (configuration not stated), the max response is -0.133% (inactive).

Turning to `CC(=O)O[C@@H]1[C@@H](O)[C@H](O[C@@H]2[C@@H](O)[C@@H](O)[C@H](O[C@H]3[C@H](O[C@H]4[C@H](O[C@H]5CC[C@@]6(C)C(CC[C@]7(C)C6CC=C6[C@@H]8CC(C)(C)CC[C@]8(C(=O)O)CC[C@]67C)[C@]5(C)CO)O[C@H](CO)[C@@H](O)[C@@H]4O)OC[C@@H](O)[C@@H]3O)O[C@H]2C)OC[C@H]1O` (some centres not stated), the max response was -25.8% (inactive). The same measure, in the same setting: as for `CN(C)CC#CCCC(=O)C(O)(c1ccccc1)C1CCC1` (configuration not stated), the figure is 4.04% (inactive); as for `Cc1cn2c(n1)Cc1ccc(Cl)cc1C(c1ccc(N)cc1)=N2`, -3.82% (inactive); as for `CC1(CO)CC(O)[C@]2(C(=O)O)CCC34CC3(C=CC3[C@]5(C)C(CC[C@]34C)C(C)(CO)[C@@H](O)[C@H](O)[C@@H]5O)C2C1` (some centres not stated), -11.7% (inactive). Regarding `CC(=O)O[C@H]1C[C@@](O)(C(C)C)[C@@H]2[C@@H](OC(=O)c3ccc(O)cc3)CC(C)=CC[C@@]12C`, the max response was 3.65% (inactive).

As to `Cc1ccc(C(C)C)c(O[C@@H]2O[C@H](CO)[C@@H](O)[C@H](O)[C@H]2O)c1`, the Potency was 16.1 µM (active).

In the case of `O=C1Nc2ccccc2-c2nc3ccccc3c(=O)n2-c2c(O)cccc21`, the max response was 3.48% (inactive). In the case of `COc1ccc(CN2CCN(CCCSc3cc(C(C)(C)C)c(O)c(C(C)(C)C)c3)CC2)c(OC)c1OC`, the compound was classed as inactive.

`CN(C)c1ccnc2sc3c(=O)n(N4CCCCCC4)cnc3c12`: the max response is -8.13% (inactive).

As for `Cc1c(C(=O)NCc2cccnc2)nn(-c2ccc(Cl)cc2Cl)c1-c1ccc(Cl)cc1`, the compound was called inactive. As to `CC(C)=CCc1cc2c(cc1O)OC[C@H]1c3ccc(O)cc3O[C@@H]21`, the max response was -7.41% (inactive). Turning to `Cn1cc(-c2ccc(F)c(C(F)(F)F)c2)nc1C1CCN(c2ncnc3[nH]ncc23)CC1`, the max response is -0.425% (inactive). On to `O=C(O)CCc1nccc2c1[nH]c1ccccc12`, for which the max response is -19.9% (inactive).

Take `NS(=O)(=O)c1ccc(N2CCN(CC[C@@H]3OCCc4ccccc43)CC2)cc1`: the max response was -8.79% (inactive). On to `CC1(C)CC[C@]23CO[C@@]4(CCC5[C@@]6(C)CC[C@H](O[C@@H]7OC[C@H](O[C@@H]8O[C@H](CO)[C@@H](O)[C@H](O)[C@H]8O[C@@H]8OC[C@@H](O)[C@H](O)[C@H]8O)[C@H](O)[C@H]7O)[C@@](C)(CO)C6CC[C@@]5(C)[C@]4(C)CC2=O)[C@@H]3C1` (some centres not stated), for which the max response was -12.4% (inactive).
